Measurements from PubChem BioAssay.
Several values for one entry are separate records, joined by “and”; a condition that tells them apart may be missing. Equal values may be shown once. Activity calls are given as the source filed them.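 How the source made its calls, unless noted: active means compounds whose cell count with miR-34 switched on is under 0.7 times the count with it off; inactive means the rest.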

Key:
[1] = system: Aerobactin synthetase IucA (Klebsiella pneumoniae); assay: IucA aerobactin synthetase inhibitors, biochemical, Tocris library, absorbance (AID 1345561; call rule not given here;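 further: 100% = enzyme without compound and 0% = no enzyme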); details: purified IucA enzyme assay, absorbance (OD) read-out; stronger effect = lower value;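 tested at 8 µM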
[2] = sensitizers of A549 cells to miR-34 induction, primary screen, imaging, A549 dox-inducible miR-34, nuclei and caspase counts (AID 1347080); details: A549 miR-34 inducible, Hoechst nuclei count, 48 h
[3] = viability rescue of complex I mutant cybrids, primary screen, cell-based, galactose medium, ATP luminescence (AID 1645843;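 active means z-score of at least 1.8 in each of two replicates, scored against plate mean and spread of sample wells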;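 further: positive z means more ATP and so rescue of galactose-driven cybrid death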); details: complex I mutant cybrid cells, 72 h, stronger effect = higher value
[4] = stronger effect = lower value, cell number ratio, induced over uninduced
[5] = measured here: relative caspase fold change +Dox/-Dox
[6] = measured here: total cells with miR-34 induction, stronger effect = lower value
[7] = measured here: total cells without miR-34 induction

| SMILES | remaining activity [1] | fold change [2, 4] | fold change [2, 5] | cell count [2, 6] | cell count [2, 7] | z-score [3] |
| --- | --- | --- | --- | --- | --- | --- |
| O=C(NCCCN1CCCCCC1)C(c1ccccc1)C1CCCCC1 (stereo unspecified) | 115% (inactive) | 0.949 (inactive) | 0.832 | 8370 | 8820 | -0.905 (inactive) |
| CC(C)Oc1cccc(-n2c(CCc3c[nH]c4ccc(Br)cc34)nc3ccccc3c2=O)c1 | 110% (inactive) | 1.07 (inactive) | 0.884 | 6620 | 6200 | -1.18 (inactive) |
| CN(C)[C@@H]1CCc2[nH]c3ccc(NC(=O)c4ccc(F)cc4)cc3c2C1 | 77.6% (inactive) | 0.87 (inactive) | 1.77 | 8840 | 10200 | 0.495 (inactive) |
| Cc1cc(Cn2cnc3c2C[C@@H](C(=O)O)N(C(=O)C(c2ccccc2)c2ccccc2)C3)ccc1N(C)C | 122% (inactive) | 0.877 (inactive) | 0.611 | 8880 | 10100 | 0.245 (inactive) |
| CCCC[P+](CCCC)(CCCC)Cc1ccc(NC(=O)[C@@H](Cc2ccc3ccccc3c2)NC(=NC2CCCCC2)NC2CCCCC2)cc1 | 117% (inactive) | 1.01 (inactive) | 1.13 | 2940 | 2900 | -0.83 (inactive) |
| O=[N+]([O-])c1cc(Cl)ccc1S(=O)(=O)N1CCN(Cc2ccccc2)CC1 | 110% (inactive) | 0.93 (inactive) | 1.18 | 8490 | 9130 | -0.68 (inactive) |
| CCOc1ccccc1O[C@H](c1ccccc1)[C@H]1CNCCO1 (racemic) | 119% (inactive) | 0.937 (inactive) | 0.923 | 7740 | 8260 | -0.36 (inactive) |
| N[C@@H](C(=O)O)c1ccc(C(=O)O)c(C(=O)O)c1 | 95.5% (inactive) | 0.914 (inactive) | 0.832 | 8600 | 9410 | 0.05 (inactive) |
| FC(F)(F)c1cccc(-c2noc(-c3cc(-c4ccccc4)c(C(F)(F)F)s3)n2)c1 | 101% (inactive) | 0.966 (inactive) and 0.884 (inactive) | 1.01 and 0.898 | 5830 and 8210 | 6040 and 9290 | 0.175 (inactive) |
| O=C1C=CC(=O)C2=C1C1c3ccccc3C2c2ccccc21 | 104% (inactive) | 0.889 (inactive) | 1.44 | 6130 | 6900 | -0.705 (inactive) |
| COc1ccc2[nH]c(-c3ccccc3)c(CCNC(C)=O)c2c1 | 99.3% (inactive) | 0.991 (inactive) | 0.88 | 7770 | 7840 | -0.185 (inactive) |
| COc1ccc(Nc2ncnc3ccc(OC)cc23)cc1 | 108% (inactive) | 0.902 (inactive) | 1.09 | 6910 | 7660 | -0.345 (inactive) |
| O=S(=O)(c1cccc2cnccc12)N1CCNCC1 | 125% (inactive) | 1.05 (inactive) | 0.794 | 9210 | 8760 | -0.56 (inactive) |
| N[C@@H](C(=O)O)[C@@H](OCc1ccccc1)C(=O)O (racemic) | 110% (inactive) | 0.921 (inactive) | 1.02 | 8010 | 8700 | 0.315 (inactive) |
| N=C(N)c1ccc(N2CCN(C3CCN(CC(=O)O)CC3)CC2)cc1 | 115% (inactive) | 1 (inactive) | 0.72 | 9390 | 9350 | -0.165 (inactive) |
| CCC(=O)NC1Cc2ccccc2C(c2ccccc2)C1 (stereo unspecified) | 124% (inactive) | 1.02 (inactive) | 1.01 | 8500 | 8340 | 0.46 (inactive) |
| C=C1C(=O)O[C@@H]2/C=C(\C)CC/C=C(\C)CC[C@@H]12 | 118% (inactive) | 1.04 (inactive) | 1.29 | 8100 | 7810 | -0.605 (inactive) |
| NC(=O)N1c2ccccc2CC(O)c2ccccc21 (stereo unspecified) | 111% (inactive) | 0.942 (inactive) | 0.846 | 8870 | 9420 | -0.055 (inactive) |
| COc1cc(OC)c(C(=O)CCCCN2CCC3(CC2)NC(=O)NC3=O)cc1NS(=O)(=O)c1ccc(C(F)(F)F)cc1 | 118% (inactive) | 0.962 (inactive) | 0.689 | 8560 | 8900 | -0.165 (inactive) |
| C=CCNC(=O)c1cc([N+](=O)[O-])cc2c(=O)[nH]c(Nc3ccc(Cl)c(Cl)c3)nc12 | 116% (inactive) | 0.926 (inactive) | 0.827 | 8840 | 9550 | -0.09 (inactive) |
| Cc1ccc(OC[C@@H](O)[C@H](C)NC(C)C)c2c1CCC2 | 82.6% (inactive) | 0.94 (inactive) | 1.07 | 8280 | 8800 | -0.36 (inactive) |
